Screening results from PubChem.
SNCA viab count = cell viability loss counter-screen; hit rate 0.12% among 150,000; HEK-293-SNCA-luc viability, GF-AFC fluorescence, 24 h; Potency, µM (titrated, usually from 57.1 µM), most hits filed as cytotoxic; note: nearly all actives have a fitted effect of over 30% in size
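Cytotoxicity counterscreen: after 24 h compound treatment of genome-edited SNCA-luciferase HEK-293 cells, live-cell protease substrate GF-AFC read by fluorescence after 30 min; activity scaled between DMSO (0%) and medium-only (-100%), curves Hill-fitted.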
SNCA expr inhib = reduces expression of the alpha-synuclein gene. hit rate 0.17% among 140,000. AID 1671194. HEK-293 SNCA-luciferase knock-in, luminescence, 24 h. Potency, µM (top dose mostly 57.2 µM), most hits filed as inhibitors; note: nearly all actives have a fitted effect of over 45% in size
IP6K1 inhibitor = blocks human inositol hexakisphosphate kinase 1; AID 1645851; Q92551; hit rate 0.81% among 140,000; activity change, % (series mostly up to about 58 µM); IP6K1 kinase, ADP-Glo luminescence, 2 h; active compounds read low; in the data active = activity change below about -25%
Target sequence (Q92551 whole entry, looked up): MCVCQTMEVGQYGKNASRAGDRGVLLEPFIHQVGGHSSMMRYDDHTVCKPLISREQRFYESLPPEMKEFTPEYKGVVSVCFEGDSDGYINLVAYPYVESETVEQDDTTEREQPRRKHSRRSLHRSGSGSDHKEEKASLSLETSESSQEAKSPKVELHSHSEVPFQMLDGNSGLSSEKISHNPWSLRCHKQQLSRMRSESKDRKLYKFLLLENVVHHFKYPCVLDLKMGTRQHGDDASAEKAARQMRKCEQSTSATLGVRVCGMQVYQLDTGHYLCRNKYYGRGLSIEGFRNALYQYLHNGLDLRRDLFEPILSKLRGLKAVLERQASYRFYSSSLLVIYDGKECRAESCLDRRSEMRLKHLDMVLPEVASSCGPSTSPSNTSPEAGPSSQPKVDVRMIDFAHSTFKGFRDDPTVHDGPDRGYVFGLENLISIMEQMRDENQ
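ADP-Glo luminescence measures ADP made by human IP6K1 during a 2 h RT reaction with ATP/IP6 (mix at 1.3 mM/130 uM); top library doses 57.5 and 19.1 uM final.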
KDM5B inh = blocks human KDM5B histone demethylase activity. Q9UGL1. KDM5B demethylase, FDH-coupled NADH fluorescence (FDH is formaldehyde dehydrogenase). Potency, µM (titrated, usually from 57.7 µM), most hits filed as inhibitors. hit rate 2.6% among 220,000; note: nearly all actives have a fitted effect of over 70% in size
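Inhibition is measured as reduced NADH fluorescence generation from FDH coupling to formaldehyde release. Truncated KDM5BΔAP at 200 nM final acts on H3K4me3 peptide (12.5 µM in substrate mix) in pH 7.5 HEPES buffer with Tween-20, 30 min, room temperature.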
Each line names hits and unclear results; the compound was inactive in the other large screens. Hits are enriched below; roughly 2.8% of the tested compounds scored in any of these assays. Unless noted, calls come from the whole dose curve; as a rule, active = well fitted curve in the direction sought with a large enough effect; inconclusive = small, poorly fitted or top-dose-only effect, or another doubt; inactive = no such curve, though single readings can be large; an effect the other way counts as inactive or inconclusive.

CC(C)S(=O)(=O)N1CC(Oc2ccc(-c3noc(-c4cccnc4)n3)cc2)C1	KDM5B inh 28µM
COc1ccccc1-c1cc2c(ccn2C)c(C(=O)NCc2c(C)cc(C)[nH]c2=O)n1	KDM5B inh 35µM
Cn1c(SCC(=O)Nc2ccc(NC(=O)c3ccccc3)cc2)nnc1-c1ccncc1	none (no result: SNCA viab count, SNCA expr inhib, IP6K1 inhibitor)
COc1ccccc1-c1nc(C(=O)N2CCOCC2)n2ccncc12	KDM5B inh 100µM
O=C(NCc1cnccn1)c1nc(-c2ccccc2)cc2[nH]ccc12	none
CCOc1cccc2sc(N(CCN(C)C)C(=O)c3ccc4c(c3)OCCO4)nc12	none (no result: SNCA viab count, SNCA expr inhib, IP6K1 inhibitor)
CC(C)n1cnnc1-c1nn(C)c2c1CN(C(=O)c1n[nH]c3ccccc13)CC2	none
Cc1cn2nc(C(=O)NCCC3=CCCCC3)cc2c(N2CCCC2)n1	KDM5B inh 10µM
Cn1cnc(S(=O)(=O)NCC2Cn3cccc3CN2Cc2ccccc2)c1 (configuration not stated)	KDM5B inh 28.2µM
O=C(NCc1ccnc2[nH]ccc12)c1ccccc1Cl	KDM5B inh 35.5µM
NC(=O)C1(C(=O)NCc2nc(-c3cccc(F)c3)c(-c3ccccn3)[nH]2)CC1	none
CC1CCCN(S(=O)(=O)c2cc3cc(Cl)ccc3oc2=O)C1 (configuration not stated)	none (no result: SNCA viab count, SNCA expr inhib, IP6K1 inhibitor)
c1coc(-c2ccnc(N[C@H]3CO[C@H]4[C@@H]3OC[C@@H]4NCC3CCCCC3)n2)c1	KDM5B inh 31.6µM
O=C(N/N=C/c1ccccc1)C1CC1(c1ccccc1)c1ccccc1 (configuration not stated)	none (no result: SNCA viab count, SNCA expr inhib, IP6K1 inhibitor)
CCOCC1(C)COc2ccc(C(=O)N(C)Cc3ccccc3)cc2N1 (configuration not stated)	SNCA viab count inconclusive, SNCA expr inhib inconclusive
COCCNC(=O)c1ccc2c(c1)N(C)C(CC(=O)NCC(F)(F)F)CO2 (configuration not stated)	KDM5B inh 20µM
Cc1c(-c2ccccc2)[nH]c2c(CNC(=O)CCn3cnnn3)cc(Cl)cc12	KDM5B inh 25µM
COCc1cc(C[C@@H]2C[C@H](NC3CCN(C(C)=O)CC3)C2(C)C)no1	none
COCCOCC1(CNC(=O)c2nc3ccccc3[nH]2)C[C@@H](O)[C@@H](O)C1 (some centres not stated)	KDM5B inh 32µM
O=C(Cn1nc2n(c1=O)CCCC2)Nc1cccc(C(F)(F)F)c1	SNCA expr inhib inconclusive
CCc1[nH]ncc1C(=O)N[C@H]1CC[C@H](Nc2nccc(-c3ccccn3)n2)C1	KDM5B inh 13µM
Cc1ccc(C(=O)NCCc2nnc3ccc(N4CCCC4)nn23)cc1	none (no result: SNCA viab count, SNCA expr inhib, IP6K1 inhibitor)
CCOc1ccccc1CN(CCc1ccc2c(c1)OCO2)Cc1cccc(OC)c1OC	SNCA expr inhib inconclusive, KDM5B inh inconclusive
CN(C)C[C@@H]1CN(c2ncccn2)C[C@H]1NC(=O)c1cc2ccccc2[nH]1	KDM5B inh 28.2µM
O=C(NCc1ccc2c(c1)OCO2)C1CCCN1Cc1ccc(-c2cncnc2)cc1 (configuration not stated)	none (no result: KDM5B inh)
COC(=O)/C=C/C(=O)N(O)CCCCNCc1ccc(COC(=O)Nc2cccc3ccccc23)cc1	SNCA viab count 24µM (no result: SNCA expr inhib, KDM5B inh)
CN(C)c1ccc(-c2nnc([C@H]3CCN(CC4CC4)C3)o2)cc1	KDM5B inh 31.6µM
O=C(c1cc(-c2ccc(F)cc2)nc2ccccc12)N1CCC(Cc2nncn2CC2CC2)CC1	KDM5B inh 28.2µM
CC1=C[C@@H](CNCc2ccccc2)[C@H](C(C)C)C[C@H]1Cc1nc2c(C)cccc2[nH]1	SNCA viab count 35µM, SNCA expr inhib inconclusive
COCCNC(=O)c1ccc2c(c1)N(C)C(CC(=O)NC(C)(C)CO)CO2 (configuration not stated)	KDM5B inh 32µM
Cc1c(-c2ccccc2)[nH]c2c(CNC(=O)CN3C(=O)CNC3=O)cc(Cl)cc12	KDM5B inh inconclusive
CC(=O)Nc1ccc(CN2CCC[C@H]2c2nc(-c3ccnc(N4CCC(C(N)=O)CC4)c3)no2)cc1	KDM5B inh 31.6µM
CNC(=O)c1cc(C2CC2)nc2c1c(C1CCCN1C(=O)N(C)C)nn2C (configuration not stated)	none (no result: SNCA viab count, SNCA expr inhib, KDM5B inh)
O=S(=O)(c1ccc(F)cc1)N1CCCC(c2nn[nH]n2)C1 (configuration not stated)	none
CCOc1ccccc1-n1nnc(C(=O)Nc2nnc(CC)s2)c1C	none (no result: SNCA viab count, SNCA expr inhib, IP6K1 inhibitor)
CCN(c1ccccc1)S(=O)(=O)c1ccc(NC(=O)c2nc(S(C)(=O)=O)ncc2Cl)cc1	SNCA viab count 10µM, SNCA expr inhib inconclusive, IP6K1 inhibitor -43, KDM5B inh inconclusive
Cc1cc(C(=O)NCC2Cn3cccc3CN2Cc2ccccc2)n[nH]1 (configuration not stated)	KDM5B inh 32µM
COC1CCOC2(CCN(C(=O)c3cc(F)ccc3F)CC2)C1 (configuration not stated)	SNCA expr inhib inconclusive
COc1ccc(C(=O)N[C@@H]2CN(c3ccccn3)C[C@H]2CN(C)C)c(OC)c1	KDM5B inh 28µM
Fc1cccc(-c2cnc(Nc3ccc(N4CCOCC4)cc3)c3c2CCO3)c1	KDM5B inh 32µM
COc1ccc(Cl)cc1NC(=O)CCS(=O)(=O)c1nc(-c2cccs2)cc(C(F)(F)F)n1	SNCA expr inhib 28µM, KDM5B inh inconclusive
COc1ccc(OC)c(NC(=O)Cn2c(N3CCCCC3)nc(C)c(C)c2=O)c1	KDM5B inh inconclusive
COC[C@H]1CCCN1C(=O)CC[C@H]1CNC(=O)[C@@H]2[C@@H](CCN2Cc2ccc(O)cc2)N1C	none
Cc1cn2nc(C(=O)NCc3ccc(Br)cc3)cc2c(N2CCCC2)n1	KDM5B inh 28µM
c1ccc(Nc2ncc(-c3ccccc3)c3c2OCC3)cc1	none
Cc1cccc(C(=O)Nc2cccc(C(=O)N(C)C)c2)c1	none (no result: SNCA viab count, SNCA expr inhib, IP6K1 inhibitor)
CN1Cc2cccn2CC1CNC(=O)c1ccccc1F (configuration not stated)	KDM5B inh inconclusive
COc1ccccc1N1CCCc2ncc(C(=O)N3CCCC[C@@H]3Cc3ccccc3)cc21	KDM5B inh 25µM
O=C(COc1ccc(F)cc1)NC1CCN(c2cc(C(F)(F)F)ncn2)CC1	none
CC(C)c1noc(-c2cccn3c(CNC(=O)Cc4cccc(F)c4)nnc23)n1	KDM5B inh inconclusive
O=c1cc(-c2ccccn2)oc2c(NCc3ccccc3)nccc12	KDM5B inh 39.8µM
O=C(NCc1cnccn1)c1ccc(-c2ncc3cnc(-c4cccc(F)c4)cn23)cc1	SNCA expr inhib inconclusive, KDM5B inh 35µM
Cc1cn2nc(C(=O)NC3CCC(C)CC3)cc2c(N2CCCC2)n1 (configuration not stated)	KDM5B inh 28µM
